Reference: PubChem BioAssay AID602413 (Johns Hopkins Ion Channel Center, 2012)
Hit rate of the full screen: of about 1,200 compounds, about 150 (12%) were called active.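 How the source made its calls: active means ratio at least 3 SD above the weak peptide control, stable starting fluorescence, no direct agonism earlier; inactive means the rest.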 Only a sample is shown.

Biological target: Mas-related G-protein coupled receptor member X1 (Homo sapiens) (UniProt Q96LB2)
Experiment: allosteric enhancers of human MrgX1 signaling – HEK293 cells, Fluo-4 calcium flux, confirmation (AID 602413);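 further: compound followed by low BAM8-22 agonist challenge near EC20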
Conditions: MrgX1-HEK293, Fluo-4 calcium fluorescence, FDSS, at 10 µM; hits give high values

Chain of Mas-related G-protein coupled receptor member X1 (Homo sapiens) (Q96LB2 whole entry, looked up): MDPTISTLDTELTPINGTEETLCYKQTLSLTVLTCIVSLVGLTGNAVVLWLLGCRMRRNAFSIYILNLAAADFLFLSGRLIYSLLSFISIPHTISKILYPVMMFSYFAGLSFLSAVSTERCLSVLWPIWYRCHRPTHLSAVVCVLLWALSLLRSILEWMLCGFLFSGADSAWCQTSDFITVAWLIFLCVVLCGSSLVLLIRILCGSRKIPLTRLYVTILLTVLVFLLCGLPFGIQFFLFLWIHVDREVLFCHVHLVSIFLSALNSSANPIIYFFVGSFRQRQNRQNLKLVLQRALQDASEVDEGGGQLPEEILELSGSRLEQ

Activation (ratio percentage), active:
NC(=O)c1c(Nc2nc3c(F)cccc3s2)sc2c1CCCC2 15.4%
CC1(C)CC2CC(C)(CN2c2ncnc3ccc(Br)cc23)C1 (stereo unspecified) 29.4%

Activation (ratio percentage), inactive:
O=C(c1ccc(OC2CCN(C(=O)c3cccnc3)CC2)cc1)N1CCCCCC1
O=C(c1cccc(S(=O)(=O)Nc2ccccc2Cl)c1)N1CCN(C(=O)c2ccco2)CC1
Cc1cccc(Cn2cnc3c(N)c(C)c(C)cc32)c1
COc1ccc(C(=O)NC(=S)NC2CCCCC2)cc1
Nc1ccc(Oc2ccc(Cl)cc2)cc1
CC(=O)N1c2ccc(S(=O)(=O)N3CCCC(C(=O)Nc4cccc(Cl)c4)C3)cc2CC1C (stereo unspecified)
COC(=O)Cn1c(O)c(N=NC(=O)OC)c2ccccc21
Cc1ccc2nc(Nc3ccccc3)cc(C)c2c1
Cc1ccnc(NC(=O)C(C)N2C(=O)c3ccccc3C2=O)c1 (stereo unspecified)
O=C(Nc1ccccc1N1CCOCC1)c1csc2c1CCCC2
CCOCc1nnc(NC(=O)CCC2CCCCC2)s1
COCCNC(=O)C1CCN(S(=O)(=O)c2ccc3c(c2)OCCO3)CC1
Cc1cc2ncn(CCCCOc3ccccc3)c2cc1C
CCC(C)Sc1nc(C)nc2c1c(=O)n(C)c(=O)n2C (stereo unspecified)
COc1ccc(Nc2nnc(C)c3ccccc23)cc1
O=C(Nc1cccc(Cl)c1)c1cncn1-c1ccc(F)cc1
COc1ccc(OC)c(Nc2nc3ccccc3n3cnnc23)c1
COC(=O)c1c(NC(=O)CN(c2ccc(C)c(C)c2)S(C)(=O)=O)sc2c1CCCC2
COc1ccc(Cc2nc(-c3ccccn3)no2)cc1OC
CCOc1ccc(C2=CC(c3ccccc3)n3ncnc3N2)cc1 (stereo unspecified)
CCOc1ccc2nc(/N=C/c3nc(-c4ccccc4)oc3O)sc2c1
Cc1ccc2c(c1)c1ncnc(N3CCc4ccccc4C3)c1n2C
COc1cc(C(F)(F)F)nc2c(Br)c(C(C)(C)C)nn12
Nc1cc(OC(=O)c2ccccc2Br)nn1S(=O)(=O)c1ccccc1
O=C(Nc1nc2c(F)cc(F)cc2s1)C1COc2ccccc2O1 (stereo unspecified)
Cc1ccc(N/C(N)=N/c2nc(C(F)(F)F)cc(C(F)(F)F)n2)cc1
CC(C)CNc1ncnc2c1cnn2Cc1ccc(Cl)cc1
COc1ccc(-c2cc(C(F)(F)F)nc(S(C)(=O)=O)n2)cc1OC
CN1/C(=C\C=C2\N=C(c3ccc(F)cc3)OC2=O)C(C)(C)c2ccccc21
